From PubChem
Rows were chosen to be rich in hits. Some 2.8% of all compounds tested hit in one or more screens of this group.
HIV Env fusion = HIV envelope-mediated fusion inhibition. HeLa-JRFL Env/CEM21 cell fusion, luciferase. inhibition, % at 12.3 µM. actives 1.1% (n = 360,000). AID 651610;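 active means mean replicate inhibition score of at least 50 and every replicate individually at or above 50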;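 further: 0% = plate neutral controls and 100% = maraviroc near 300 nM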
Shn3 inh set2 = inhibitors of Schnurri-3 3'UTR reporter in osteoblasts; Clone20 osteoblast Shn3 3'UTR firefly luciferase, 24 h; inhibition, % at 12.5 µM; actives 0.52% (n = 360,000); AID 588674;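 active means mean inhibition of at least 75% with every replicate also reaching 75%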;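 further: 0% = median of neutral control wells and 100% = pilot-screen positive control compound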
NSD2 HMT inh = inhibitors of human histone methyltransferase NSD2; inhibition, % at 12.5 µM; O96028; actives 0.54% (n = 310,000); NSD2 peptide methylation, AlphaScreen, 120 min; in the data active means inhibition above about 50%
PAX8 inh HTS = inhibitors of PAX8 transcriptional activity in RMG-I cells; RMG-I TPO-luciferase reporter, SteadyGlo, 24 h; inhibition, % at 12.6 µM; actives 1.2% (n = 360,000);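 active means mean replicate inhibition at least 60% with every replicate also reaching 60%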;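 further: luciferase light reporting Pax8 driven TPO promoter activity; plate controls were median of neutral control wells for no effect and mitoxantrone controls for full effect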
Glyco luc inh = N-linked glycosylation inhibition | D54 ERlucT glycosylation luciferase reporter, 24 h; percent of 100 nM tunicamycin response | reporter increase, % at 12.5 µM | actives 0.23% (n = 360,000);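 active means mean luciferase reporter signal, scaled so untreated is 0 and the glycosylation-blocking control 100, at or above a set limit in every replicate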;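 further: luciferase carries N-glycosylation sites so blocking glycosylation raises the light; 0% = median of neutral control wells and 100% = median of 100 nM tunicamycin wells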
EBV LMP1 NFkB = inhibitors of Epstein-Barr LMP1-induced NF-kappaB reporter | inhibition, % at 12.5 µM | actives 0.69% (n = 350,000) | LMP1-induced NF-kappaB luciferase reporter cells, luminescence; in the data active means inhibition above about 41%;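 further: 0% = neutral control wells and 100% = reference inhibitor control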
AlphaScreen art = AlphaScreen assay artifact in NSD2 counter-screen; shares compounds with NSD2 HMT inh; AlphaScreen artifact counterscreen, preloaded methylated H4 peptide; AC35, µM (titrated, usually from 10 µM), for the others: top-dose activity change, negative = signal loss; actives 9.4% (n = 1,500); call rule not given here
* hit, by the source's call; u = inconclusive; x = not tested or not shown; [ ] = remark or other dose.

SMILES | HIV Env fusion | Shn3 inh set2 | NSD2 HMT inh | PAX8 inh HTS | Glyco luc inh | EBV LMP1 NFkB | AlphaScreen art
Cc1cc(C)c2c(c1)N[C@H](c1cccs1)[C@@H]1CCO[C@H]21 | -2 | -1 | 50* | 16 | -2 | -24 | -1%
CNC[C@@H]1Oc2ccc(NS(=O)(=O)c3cn(C)cn3)cc2C(=O)N([C@H](C)CO)C[C@H]1C | 25[16.7 µM] | x | x | -1 | x | x | x
CC(=O)N1[C@@H]2c3ccc(/C=C/c4ccccc4)c(=O)n3C[C@H]1[C@H](CO)[C@H]2C(=O)N(C)C | -7[16.7 µM] | x | x | x | x | x | x
COc1ccc(CCNC(=O)c2ccc3c(c2)OCCO3)cc1 | -23 | -63 | -1 | -135 | -1 | -17 | x
CC(C)Sc1nnc([C@H](Cc2c[nH]c3ccccc23)NC(=O)OC(C)(C)C)o1 | 1 | 0 | 54* | 4 | 1 | 0 | -7%
CC1=NN(c2ccc(S(=O)(=O)O)cc2Cl)C(=O)C1 | 11 | -6 | 71* | 15 | 0 | 2 | 0%
C[C@@H]1CN([C@H](C)CO)C(=O)Cc2cc(NC(=O)Cc3ccccc3)ccc2O[C@@H]1CN(C)C | x | x | x | -3 | x | x | x
O=c1[nH]c2ccccc2cc1CN(Cc1cccnc1)S(=O)(=O)c1ccc(Cl)cc1 | 5 | 3 | 5 | 21 | -1 | -11 | x
O=C(C1CCCCC1)N1CC[C@@H]2[C@H]1c1cc(Br)ccc1N[C@@H]2CO | x | x | x | -8 | x | x | x
COc1ccc(Br)cc1/C=N/NC(=O)c1cc(Br)ccc1O | x | x | -5 | x | x | x | x
O=C(COc1ncnc2c(Cl)cc(Cl)cc12)N1CCCCC1 | -12 | -8 | 53* | -3 | 2 | -2 | -7%
Cc1cc(-c2n[nH]c(=S)n2N=Cc2cccc(OCc3ccccc3)c2)n[nH]1 | x | x | 63* | x | x | x | -9%
CCC(=O)Nc1ccc2c(c1)OC[C@@H](C)N(CC1CCOCC1)C[C@@H](C)[C@@H](OC)CN(C)C2=O | 8[16.7 µM] | x | x | -3 | x | x | x
CN(C)C(=O)C[C@H]1CC[C@@H](NC(=O)Nc2cccc(F)c2)[C@@H](CO)O1 | -4[16.7 µM] | x | x | 7 | x | x | x
C[C@H]1CN([C@@H](C)CO)C(=O)c2cccc(NC(=O)c3ccc(-c4nccs4)cc3)c2O[C@@H]1CN(C)S(=O)(=O)c1cccs1 | -8[16.7 µM] | x | x | x | x | x | x
C[C@@H]1CN([C@H](C)CO)C(=O)Cc2cc(NC(=O)CCCCCC(=O)Nc3ccccc3N)ccc2O[C@H]1CN(C)Cc1ccc(C(F)(F)F)cc1 | 38[16.7 µM] | x | x | 21 | x | x | x
O=C(Nc1ccc(O)cc1)c1ccccc1OCc1ccccc1 | 11 | 8 | 1 | 22 | 13 | 0 | x
CN(C)C(=O)C[C@H]1CC[C@@H]2[C@H](COC[C@H](O)CN2C(=O)C2CC2)O1 | x | x | x | 19 | x | x | x
N#Cc1c2nc3ccccc3nc2n2cc(NC(=O)c3ccc(F)cc3)ccc12 | -48 | 10 | 73* | -5 | -8 | -5 | -4%
Cc1cc(C(=O)COc2cc(F)ccc2[N+](=O)[O-])c(C)n1C1CC1 | -1 | -18 | 4 | -5 | 0 | -2 | x
C[C@@H]1CN([C@@H](C)CO)C(=O)c2cc(NC(=O)Nc3ccc(C(F)(F)F)cc3)ccc2O[C@@H](C)CCCCO[C@H]1CN(C)Cc1ccc(C(F)(F)F)cc1 | 42[16.7 µM] | x | x | u | x | x | x
O=C(c1ccc(F)cc1)N1CC(=O)N2[C@H](CO)[C@H](c3ccc(/C=C/c4ccccc4)cc3)[C@@H]2C1 | x | x | x | 21 | x | x | x
CN1/C(=N\O)c2cccc3cccc1c23 | x | -2 | 55* | x | 3 | 1 | 8%
C[C@@H]1CN([C@H](C)CO)C(=O)c2cc(NS(=O)(=O)c3ccc(Cl)cc3)ccc2O[C@H]1CN(C)CC1CC1 | -12[16.7 µM] | x | x | 5 | x | x | x
COc1ccccc1N1CCN(C(=S)Nc2ccc(S(=O)(=O)N3CCOCC3)cc2)CC1 | 36 | 33 | -1 | 26 | -2 | 14 | x
SMILES | HIV Env fusion | Shn3 inh set2 | NSD2 HMT inh | PAX8 inh HTS | Glyco luc inh | EBV LMP1 NFkB | AlphaScreen art
COc1ccccc1S(=O)(=O)N1CC[C@@H]2[C@H](CO)Nc3ccc(-c4ccc(C#N)cc4)cc3[C@@H]21 | x | x | x | 17 | x | x | x
CCN1/C(=C\C(=S)Nc2ccccc2)Sc2ccccc21 | -10 | 38 | 7 | -71 | -2 | -15 | x
CC1=NN(c2ccccc2)C(=O)/C1=C/N(C)C | -1 | 10 | 71* | -3 | 0 | -3 | -6%
NS(=O)(=O)c1ccc(CNC(=O)CCCSc2ccccc2)cc1 | 11 | -3 | 82* | 27 | -1 | -3 | -7%
CNC[C@@H]1OCCCC[C@H](C)Oc2ccc(NS(C)(=O)=O)cc2C(=O)N([C@H](C)CO)C[C@@H]1C | 12[16.7 µM] | x | x | 6 | x | x | x
C=CCn1c(NC(=O)c2ccc(Br)o2)c(S(=O)(=O)c2ccccc2)c2nc3ccccc3nc21 | 0 | 4 | 83* | x | -2 | -6 | 0%
CCc1ccc(NC(=S)Nc2cccc3cnccc23)cc1 | -3 | -37 | 98* | -15 | 2 | -37 | 0%
COc1ccc(-c2cnc3c(c2)C(=O)N([C@@H](C)CO)C[C@@H](C)[C@H](CN(C)C(=O)Cc2ccncc2)O3)cc1 | 5[16.7 µM] | x | x | 14 | x | x | x
O=C(c1cnn2c(C(F)(F)F)cc(-c3ccccc3)nc12)N1CCCCC1c1cccnc1 (stereo not drawn) | 5 | -2 | -1 | 23 | -1 | 1 | x
N=C1/C(=C\c2ccc(Br)o2)C(=O)N=C2SC(CC(=O)N3CCCCC3)=NN12 | -66 | -13 | 67* | 2 | 2 | 1 | -5%
C[C@@H]1CN([C@H](C)CO)C(=O)Cc2cc(NS(=O)(=O)c3cn(C)cn3)ccc2O[C@H]1CN(C)C(=O)Nc1ccc(C(F)(F)F)cc1 | 0[16.7 µM] | x | x | x | x | x | x
O=C(CC1(O)C(=O)Nc2cc(Cl)cc(Cl)c21)c1ccncc1 (stereo not drawn) | -34 | -8 | 97* | x | 2 | 4 | 5%
N/C(=N\OC(=O)c1ccc(=O)n(Cc2ccccc2)c1)c1ccccn1 | -25 | -23 | -1 | -21 | 3 | -4 | x
CC1Cc2ccccc2N1C(=O)CSc1nnc2n1C(C)(C)Cc1ccccc1-2 (stereo not drawn) | -42 | 4 | -2 | 31 | -1 | 7 | x
N#Cc1c(SCC(=O)Nc2nncs2)sc2c(O)cc(=O)[nH]c12 | 27 | -7 | 111* | 10 | 3 | -5 | -10%
Cc1cc(SCC(=O)Nc2cccnc2Cl)nc2ccccc12 | 13 | 5 | 65* | -6 | -1 | 6 | -4%
O=C(c1ccc2c3c(cccc13)CC2)C1CCCN(C(=O)c2ccc(=O)[nH]c2)C1 (stereo not drawn) | 21 | 11 | 14 | 18 | 0 | 1 | x
CCc1cc(OCCN2C(=O)NC(C)(C)C2=O)ccc1Cl | 27 | -4 | 72* | x | -2 | -2 | -3%
CCN(CC)CCOc1ccc(C=NNc2nc3c([nH]2)c(=O)n(C)c(=O)n3C)cc1 | x | -10 | 51* | -6 | 2 | -2 | -4%
COC(=O)c1cc(NC(=O)Nc2cc(OC)ccc2OC)cc(C(=O)OC)c1 | -50 | -7 | 120* | x | 5 | -2 | 3%
COc1ccc(CCNc2c([N+](=O)[O-])ncn2C)cc1OC | 16 | 0 | 61* | -2 | 1 | 6 | -3%
